Most compounds without a hit are left out; they make up all but 1.5% or so of the library.
Myeloid diff MLP – promotes myeloid progenitor differentiation | calls only at 10 µM | AID 624256 | ER-HoxA9 myeloid progenitors, lysozyme-GFP differentiation, flow cytometry | 360,000 tested, 1% active;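 active means normalized GFP-positive differentiation at or above the plate's own cutoff, the solvent-only control mean plus 3 SD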;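 further: cells exposed to compound for four days before flow analysis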
TLR4 MyD88 comp – TLR4-MyD88 interaction inhibition in cells; 200,000 tested, 0.18% active; O00206+Q99836; HeLa CL3-4 TLR4/MyD88 BLA complementation, FRET ratio; inhibition, % at 8.4 µM; in the data active means inhibition above about 25%
NOD2-RIPK2 inh – inhibitors of human NOD2-RIPK2 interaction; O43353; CHO BLA complementation NOD2-RIPK2, CCF4 ratio; inhibition, % at 4.98 µM; 360,000 tested, 0.38% active; AID 624267; in the data active means inhibition above about 21%
Target sequence (O43353 whole entry, looked up): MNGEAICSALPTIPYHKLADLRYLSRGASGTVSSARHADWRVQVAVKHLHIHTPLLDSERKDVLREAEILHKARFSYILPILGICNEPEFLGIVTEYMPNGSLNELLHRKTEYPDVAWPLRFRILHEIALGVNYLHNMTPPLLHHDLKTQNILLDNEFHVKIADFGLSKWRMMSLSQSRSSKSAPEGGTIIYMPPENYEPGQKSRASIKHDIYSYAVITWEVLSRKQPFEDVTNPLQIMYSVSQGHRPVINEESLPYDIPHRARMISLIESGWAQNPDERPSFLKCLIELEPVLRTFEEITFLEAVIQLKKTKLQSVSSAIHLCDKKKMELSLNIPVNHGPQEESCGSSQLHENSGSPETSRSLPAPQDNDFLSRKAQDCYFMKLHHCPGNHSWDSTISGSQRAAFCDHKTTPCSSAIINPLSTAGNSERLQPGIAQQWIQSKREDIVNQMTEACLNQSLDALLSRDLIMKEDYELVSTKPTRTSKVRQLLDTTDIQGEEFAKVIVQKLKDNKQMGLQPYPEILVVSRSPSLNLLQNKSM
TLR9-MyD88 inh – blocks human TLR9 binding to MyD88; CHO BLA complementation TLR9-MyD88, CCF4 FRET ratio; Q9NR96+Q99836; inhibition, % at 4.98 µM; 340,000 tested, 0.21% active;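 active means inhibition above the mean over all tested compounds plus 3 SD, cut at about 21% in these data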
Each line names hits and unclear results; the compound was inactive in the other large screens.

O=C(COC(=O)CNC(=O)c1cccc([N+](=O)[O-])c1)NCc1ccco1	Myeloid diff MLP active
Cc1nc(SCC(=O)N2c3ccccc3NC(=O)CC2C)c2c(C)c(C)sc2n1 (stereo not given)	none (no result: TLR4 MyD88 comp)
COC(=O)[C@]12CCCCC=C1N(CCc1ccc(OC)c(OC)c1)C(=O)[C@H](CC(=O)NCCCCc1ccccc1)C2	none (no result: TLR4 MyD88 comp, TLR9-MyD88 inh)
Cc1ccc2[nH]c(-c3ccccc3)cc(=O)c2c1	Myeloid diff MLP inconclusive
COCOCCn1cc(CN2CCS(=O)(=O)N(Cc3ccc(-c4ccc(Cl)c(Cl)c4)cc3)C(C)C2=O)nn1 (stereo not given)	none (no result: TLR4 MyD88 comp)
O=C(OC1CC2CC1[C@H]1CCCCN1C2=O)N1CCC(c2ccccc2)CC1 (stereo not given in full)	none (no result: TLR4 MyD88 comp, TLR9-MyD88 inh)
COc1ccc(S(=O)(=O)N2CCCCC2c2cc(C(=O)Nc3ccc4c(c3)OCO4)no2)cc1 (stereo not given)	none (no result: TLR4 MyD88 comp, TLR9-MyD88 inh)
COC(=O)c1ccc2c(=O)n(-c3ccc(OC)cc3)c(=S)[nH]c2c1	Myeloid diff MLP active
CCOC(=O)c1ccc(NC(=O)CN(C)S(=O)(=O)c2ccc(OC)cc2)cc1	Myeloid diff MLP active
C=CCn1c(=O)/c(=C2/SC(C)=C(C)N2CC)s/c1=C1/C(=O)N(CC)C(=S)N1c1ccccc1	Myeloid diff MLP active
CC1Nc2ccc(C(=O)NC3CCCCC3)cc2NC1=O (stereo not given)	Myeloid diff MLP active (no result: TLR4 MyD88 comp)
Cc1cc(C(=O)CN2C(=O)NC3(CCCCC3C)C2=O)c(C)n1Cc1cccs1 (stereo not given)	none
COc1cccc(CNCCc2c[nH]c3ccccc23)c1OCc1ccc(F)cc1	none
Cc1ccc(S(=O)(=O)N2CCN(C(=O)c3ccc(-n4cncn4)c([N+](=O)[O-])c3)CC2)c(C)c1	none (no result: TLR4 MyD88 comp)
O=C(Nc1ccc2c(c1)OCCO2)C(C1CC1)n1c(=O)c(-c2ccco2)nc2ccccc21 (stereo not given)	none (no result: TLR4 MyD88 comp, TLR9-MyD88 inh)
COc1ccc(S(=O)(=O)N2CC(C(=O)O)Oc3ccc(Cl)cc32)cc1 (stereo not given)	Myeloid diff MLP active (no result: TLR4 MyD88 comp)
CN(C)CCNC(=O)c1ccc(Cl)s1	Myeloid diff MLP active
CCc1ccc(CN(C)C(=O)c2ccc3c(c2)OCCO3)cc1	Myeloid diff MLP active (no result: TLR4 MyD88 comp)
Cc1ccccc1N/C(=N/S(=O)(=O)c1ccccc1)c1ccc(F)cc1	Myeloid diff MLP active (no result: TLR4 MyD88 comp)
O=C(/C=C/c1ccc([N+](=O)[O-])cc1)Nc1cccc(C(=O)Nc2ccccc2C(=O)O)c1	Myeloid diff MLP active (no result: TLR4 MyD88 comp)
Cc1ccnn1CC(=O)N/N=C/c1cccs1	none
Cc1ccc(C(=O)NC(=S)/C=C2\N(C)c3ccccc3C2(C)C)cc1	Myeloid diff MLP active
COC(=O)c1cccc(NC(=O)/C=C/c2ccc([N+](=O)[O-])cc2)c1	none
Cc1sc2nc(C3CC3)nc(SCC(=O)N3c4ccccc4CC3C)c2c1C (stereo not given)	Myeloid diff MLP active
COc1ccc(C2C(C(C)=O)=C(C)N=c3s/c(=C\c4cc(C)n(C)c4C)c(=O)n32)c(OC)c1 (stereo not given)	Myeloid diff MLP active
CCOC(=O)[C@]12CCC=C1N(CCC1=CCCCC1)C(=O)[C@H](CC(=O)NCCCCc1ccccc1)C2	none (no result: TLR4 MyD88 comp, TLR9-MyD88 inh)
COc1ccc(CN2CCN(C(=O)CCC(=O)Nc3nnc(C4CCCCC4)s3)CC2)cc1F	Myeloid diff MLP active (no result: TLR4 MyD88 comp)
COc1ccc(N(CC(=O)Nc2cc(Cl)ccc2OC)S(=O)(=O)c2c(C)noc2C)cc1	Myeloid diff MLP active
O=C(Nc1cccs1)Nc1c(F)c(F)c(F)c(F)c1F	none
C#CCSc1n[nH]c(-c2ccco2)n1	Myeloid diff MLP active (no result: TLR4 MyD88 comp)
Cn1c(=O)c2c(SCC(=O)Nc3nccs3)nc(C3CC3)nc2n(C)c1=O	Myeloid diff MLP active (no result: TLR4 MyD88 comp)
Cc1ccc(C(=O)Nc2nnc(S(=O)(=O)Nc3ccccc3C)s2)cc1C	none (no result: TLR4 MyD88 comp)
N#C/C(=C/c1ccc(-c2cccc([N+](=O)[O-])c2)o1)C(=O)Nc1nc(-c2cccs2)cs1	none (no result: TLR4 MyD88 comp)
CC(C)C[C@H]1CNC(=O)C(=O)N1CC1CCN(CC2CCC(C)CC2)CC1 (stereo not given in full)	none (no result: TLR4 MyD88 comp, TLR9-MyD88 inh)
COc1ccc(N2CCN(C(=O)COC(=O)Cc3cccc(OC)c3)CC2)cc1	none (no result: TLR4 MyD88 comp)
CCc1ccc(-c2nc(SCC(=O)N(CCOC)c3c(N)n(Cc4ccccc4)c(=O)[nH]c3=O)n[nH]2)cc1	none (no result: TLR4 MyD88 comp)
O=C(Nc1cccc2ccccc12)c1ccc([N+](=O)[O-])s1	none
C[C@H](NC(=O)C1CCN(C(=O)[C@@H]2CCCN2C(=O)OC(C)(C)C)CC1)C(=O)NCc1ccc(F)cc1	none (no result: TLR4 MyD88 comp, TLR9-MyD88 inh)
CCN(C[C@H]1N[C@@](CC)(C(=O)OC)[C@H]2C(=O)N(Cc3ccccc3)C(=O)[C@@H]12)C(=O)Nc1ccc(C)cc1	Myeloid diff MLP active (no result: TLR4 MyD88 comp)
Cc1cc(C(=O)N/N=C/c2cc([N+](=O)[O-])ccc2O)c2ccccc2n1	none
CCCNC(=O)N[C@H]1C=C[C@H](CC(=O)NC2CCCCC2)O[C@@H]1CO	none (no result: TLR4 MyD88 comp, TLR9-MyD88 inh)
O=c1ccc(S(=O)(=O)N2CCCC2)c[nH]1	none (no result: TLR4 MyD88 comp)
COC(=O)[C@@]12C[C@@H](CC(=O)N3CCC(c4ccccc4)CC3)C(=O)N(CCc3ccc(OC)c(OC)c3)C1=CCC(C)(C)C2	none (no result: TLR4 MyD88 comp, TLR9-MyD88 inh)

Screening results deposited in PubChem BioAssay by several laboratories.
